SNCA expr inhib: inhibitors of alpha-synuclein (SNCA) gene expression; HEK-293 SNCA-luciferase knock-in, luminescence, 24 h; Potency, µM (titrated, usually from 57.2 µM), inactives show at the top dose activity change, negative = inhibition, most hits filed as inhibitors; 140,000 compounds, 0.17% hits;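 note: potency is the fitted concentration of half-maximal effect; plate controls were DMSO cells for no effect and cell-free wells for full effect; nearly all actives have a fitted effect of over 45% in size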
HEK293 viab: reduces viability of HEK-293 SNCA reporter cells | 150,000 compounds, 0.12% hits | HEK-293-SNCA-luc viability, GF-AFC fluorescence, 24 h | Potency, µM (highest dose often 57.1 µM), without a hit: top-dose activity change, negative = cytotoxicity, hits mostly cytotoxic;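 note: potency is the fitted concentration of half-maximal effect; 0% = DMSO-treated cells and -100% = medium-only wells without cells; nearly all actives have a fitted effect of over 30% in size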
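Cytotoxicity counterscreen: after 24 h compound treatment of genome-edited SNCA-luciferase HEK-293 cells, live-cell protease substrate GF-AFC read by fluorescence after 30 min; activity scaled between DMSO (0%) and medium-only (-100%), curves Hill-fitted.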
IP6K1 inh: blocks human inositol hexakisphosphate kinase 1 | Q92551 | AID 1645851 | activity change, % (series mostly up to about 58 µM) | 140,000 compounds, 0.81% hits | IP6K1 kinase, ADP-Glo luminescence, 2 h; hits give low values; in the data active = activity change below about -25%
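ADP-Glo luminescence measures ADP made by human IP6K1 during a 2 h RT reaction with ATP/IP6 (mix at 1.3 mM/130 uM); top library doses 57.5 and 19.1 uM final.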
GPT2 inhibitor: inhibitors of human GPT2 alanine aminotransferase | Potency, µM (series often up to 57.7 µM), for the others: at the top dose activity change, negative = inhibition, usual class: inhibitors | 100,000 compounds, 0.25% hits | Q8TD30 | AID 1671188 | Recombinant GPT2, coupled pyruvate oxidase/HRP Amplex Red fluorescence; note: potency is the fitted concentration of half-maximal effect; nearly all actives have a fitted effect of over 60% in size
Target sequence (Q8TD30 whole entry, looked up): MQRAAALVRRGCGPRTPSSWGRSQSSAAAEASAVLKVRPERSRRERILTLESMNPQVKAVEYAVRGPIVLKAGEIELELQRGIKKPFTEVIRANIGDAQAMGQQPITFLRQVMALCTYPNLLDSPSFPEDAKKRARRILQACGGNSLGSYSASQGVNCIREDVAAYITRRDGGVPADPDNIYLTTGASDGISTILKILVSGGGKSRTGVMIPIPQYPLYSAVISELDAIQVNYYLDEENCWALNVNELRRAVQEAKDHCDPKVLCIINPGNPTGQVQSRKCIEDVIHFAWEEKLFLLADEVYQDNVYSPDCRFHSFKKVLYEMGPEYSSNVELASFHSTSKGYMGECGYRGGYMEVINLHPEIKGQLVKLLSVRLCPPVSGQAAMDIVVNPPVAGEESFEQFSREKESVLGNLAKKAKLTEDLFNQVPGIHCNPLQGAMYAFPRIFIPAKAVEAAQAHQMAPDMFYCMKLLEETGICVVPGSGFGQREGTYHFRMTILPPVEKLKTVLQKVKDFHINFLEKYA
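Fluorescence of coupled pyruvate oxidase/HRP/Amplex Red system (50uM Amplex, 30 min, dark) reports pyruvate formed by GPT2. Enzyme reaction: 10ng/uL GPT2, 2mM L-alanine, 250uM a-KG, 30 min room temperature, pH 7.5; 50uM AOA control.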
IP6K1 inh cnf: human IP6K1 inhibition, confirmatory; 1,200 compounds, 13% hits; recombinant IP6K1 kinase, ADP-Glo luminescence, 2 h; AID 1645852; Potency, µM (highest dose often 49 µM), for the others: top-dose activity change, negative = inhibition, most hits filed as inhibitors; shares compounds with IP6K1 inh; note: potency is the fitted concentration of half-maximal effect; nearly all actives have a fitted effect of over 65% in size
* = called active by the depositor; i = inactive; ? = inconclusive; . = no result shown; ! = a repeat was not active; [ ] = another dose, or the depositor's remark. The list is not random: actives were taken first. Their share in the collection is about 1.1%. Unless noted, calls come from the whole dose curve; as a rule, active = well fitted curve in the direction sought with a large enough effect; inconclusive = small, poorly fitted or top-dose-only effect, or another doubt; inactive = no such curve, though single readings can be large; an effect the other way counts as inactive or inconclusive. Unless noted, % is set by controls: 0 for no effect and ±100 for the full control effect.

SMILES	SNCA expr inhib	HEK293 viab	IP6K1 inh	GPT2 inhibitor	others
COc1ccc2c3c1O[C@H]1[C@@H](O)C=C[C@H]4[C@@H](C2)N(C)CC[C@@]341	-28%	28%	2	i
CC(C)=CCC[C@]1(C)C=Cc2c(O)c3c(c(CC=C(C)C)c2O1)O[C@]12C(=C[C@@H]4CC1C(C)(C)O[C@@]2(C/C=C(/C)C(=O)O)C4=O)C3=O	.	1.9µM*	-25*	i
Cc1sc2c(c1C)C(c1ccc(Cl)cc1)=NC(CC(=O)OC(C)(C)C)c1nnc(C)n1-2 (centres undefined)	.	-33%	-11	-1%
NCC(O)c1cc(O)c(O)cc1F (centres undefined)	12%	7%	.	10µM*
COc1ccc(CC(=O)N2CCN(Cc3ccccc3-c3ccc(C)c(Cl)c3)CC2)cc1	-11%	-12%[12.5 µM]	-6	i
CC(C)OC(=O)c1ccnc2cc(C(OCCN3CCCCC3)c3ccccc3Cl)sc12 (centres undefined)	.	30µM*	0	i
CC(=O)O[C@H]1C[C@@H](C)O[C@H]2O[C@@H]3CC4CC[C@@H]5C(CC[C@]6(C)[C@@H](C7=CC(=O)OC7)CC[C@]56O)[C@@]4(C=O)C[C@H]3O[C@]21O (some centres undefined)	.	?	8	i
CCOC(=O)[C@H]1CN(C(=O)NC2CCCC2)[C@]2(C)C(=O)N(C)c3ccccc3[C@H]12	-28%[25.6 µM]	-20%[23.9 µM]	16	-4%[27.3 µM]
COc1cc2c(cc1OCc1ccccc1)N([S+](=O)([O-])c1cccc3cccnc13)CC21CCN(C)CC1	?	?	-6	-6%
CCN1CCN(C(=O)Cc2ccc(Nc3ncc(F)c(Nc4ccc(C(=O)Nc5ccccc5Cl)cc4)n3)cc2)CC1	32%	24µM*!	-33*	i	IP6K1 inh cnf=?
CCOc1ccc(CN(CCc2ccc3c(c2)OCO3)Cc2ccc(C)cc2)cc1	0%	11%	-2	.
NC1=NC(=O)N2CC12 (centres undefined)	9.6µM*	-15%	.	-7%
COc1cc2c(cc1OC1CCCC1)NC(=O)C21CCN(c2cnccn2)CC1	?	-3%[87.6 µM]	-30*	3%[88.5 µM]	IP6K1 inh cnf=-19%
O=C(Nc1ccc(Br)cc1)c1cc(Br)cc(Br)c1O	34%[25.6 µM]	-30%[23.9 µM]	-40*	4%	IP6K1 inh cnf=23µM*
CN(C)[C@@H]1C(=O)C(C(N)=O)=C(O)[C@@]2(O)C(=O)C3=C(O)c4c(O)ccc(Cl)c4[C@@](C)(O)C3C[C@@H]12 (some centres undefined)	.	-48%	16	i
CN(C)[C@@H]1C(=O)C(C(N)=O)=C(O)[C@@]2(O)C(=O)C3=C(O)c4c(O)cccc4[C@@](C)(O)[C@H]3C[C@@H]12	21%	4%	-75*	5%	IP6K1 inh cnf=0%
COC1CC(O[C@H]2CC[C@]3(C=O)C4CC[C@]5(C)[C@@H](C6=CC(=O)OC6)CC[C@]5(O)[C@@H]4CC[C@@H]3C2)OC(C)C1O[C@@H]1O[C@H](CO)[C@@H](O[C@@H]2O[C@H](CO)[C@@H](O)[C@H](O)[C@H]2O)[C@H](O)[C@H]1O (some centres undefined)	.	5.7µM*	8	-6%[17.1 µM]
O=C(Cc1ccc(F)cc1)N1CCN(Cc2ccccc2-c2cccnc2)CC1	-5%	-22%[12.5 µM]	2	i
O=C(Nc1ccc(Br)cc1C(=O)c1ccccc1)c1ccccc1	0%	13%	-8	.
Cc1ccc(-n2cccc2CC(=O)N2CCN(C3CCN(C)CC3)CC2)cc1	9%	4%	5	4%
CCOC(=O)[C@H]1CN(C(=O)c2cccs2)[C@]2(C)C(=O)N(CC3CC3)c3ccccc3[C@H]12	-11%[25.6 µM]	-6%[23.9 µM]	16	i
COc1cc2c(cc1OCc1ccccc1)N(C(=O)c1c[nH]c3ccccc13)CC21CCN(C)CC1	?	25µM*	-4	?
CC[C@H]1CN2CC[C@H]1C[C@@H]2CNC(=O)Nc1ccc(Oc2ccccc2)cc1	?	-26%[87.6 µM]	-3	?
CCOP(=O)(OCC)Oc1ccc2c(C)cc(=O)oc2c1	.	-11%	16	3%
Ic1ccccc1CNC1C2CCN(CC2)C1C(c1ccccc1)c1ccccc1 (centres undefined)	?	22µM*	.	-2%
SMILES	SNCA expr inhib	HEK293 viab	IP6K1 inh	GPT2 inhibitor	others
CN1CCN(C(=O)Cc2c[nH]c3ncc(-c4cccc(OC(F)(F)F)c4)cc23)CC1	-13%[87.6 µM]	-13%[87.6 µM]	-53*	?	IP6K1 inh cnf=?
O=c1ccc(-c2cccs2)c2n1C[C@H]1C[C@@H]2CN(S(=O)(=O)c2cccs2)C1	32%[87.6 µM]	5%[87.6 µM]	3	?
COc1ccc(NC(=O)NC[C@H]2C[C@@H]3CCN2C[C@@H]3CN2CCN(c3ncccn3)CC2)cc1	5%	5%	-8	-6%
N#Cc1cn([C@@H]2O[C@H](CO)[C@H](O)[C@@H]2O)c2ncnc(N)c12	.	-28%	-27*	?	IP6K1 inh cnf=10µM*
COc1ccccc1NC(=O)Nc1ccc2n(c1=O)C[C@H]1C[C@@H]2CN(C(=O)C(=O)O)C1	-1%[87.6 µM]	-1%[87.6 µM]	6	i
CN1CC[C@]23c4c5ccc(O)c4O[C@H]2[C@@H](O)C=C[C@H]3[C@H]1C5	11%	22%	2	28µM*
CCOc1ccc(CN(CCc2ccc3c(c2)OCO3)Cc2cccc(Br)c2)cc1	17%	11%	-57*	.
O=C(c1ccccc1)N1C[C@@H]2C[C@H](C1)c1c(-c3cccnc3)ccc(=O)n1C2	20%[87.6 µM]	-12%[87.6 µM]	18	?
C[C@H]1CCC[C@H](O)CCC/C=C/c2cc(O)cc(O)c2C(=O)O1	.	-17%	-16	i
Cc1[nH]c2ccc(Cl)cc2c1CCN(C)C	.	2%	11	i
CC(C)[C@H]1C(=O)N[C@H](CO)Cc2c[nH]c3cccc(c23)N1C	0%	-15%	.	15µM*
C=C(C)C(=O)O[C@H]1[C@@H]2[C@H](C)C(=O)O[C@@H]2C[C@@H](C)[C@@H]2C=CC(=O)[C@]21C	.	4.6µM*	-5	4%[27.3 µM]
C[C@@]12OC(=O)[C@]1([C@@H](O)[C@@H]1C=CCCC1)NC(=O)[C@H]2CCCl	0.14µM*	?	.	i
C[C@@H]1C[C@@H](O)[C@]2(O)O[C@@H]3C[C@@]4(C=O)C(CC[C@@H]5C4CC[C@]4(C)[C@@](O)(C6=CC(=O)OC6)CC[C@]54O)C[C@H]3OC2O1 (some centres undefined)	.	?	5	i
COc1cc2c(cc1OCc1ccccc1)NC(=O)C21CCN(c2cnccn2)CC1	10%[87.6 µM]	-10%[87.6 µM]	-29*	2%[88.5 µM]	IP6K1 inh cnf=?
CN1CCN(C(=O)Cc2c[nH]c3ncc(-c4ccccc4Oc4ccccc4)cc23)CC1	-35%[87.6 µM]	-17%[87.6 µM]	-28*	-1%[88.5 µM]	IP6K1 inh cnf=5%

Compound activity as filed in PubChem BioAssay.
